# Data published in the supplement of paper PMC3334620.
# Over roughly 33,000 sequences, “E-score (-0.5 to 0.5)” has its median near -0.0059; the highest 2% begin near 0.26. Many of the other results were omitted from the sample, so the highest values are more common in it than they were.
# Target: T1, Cin5 (UniProt P40917)
# T1 sequence: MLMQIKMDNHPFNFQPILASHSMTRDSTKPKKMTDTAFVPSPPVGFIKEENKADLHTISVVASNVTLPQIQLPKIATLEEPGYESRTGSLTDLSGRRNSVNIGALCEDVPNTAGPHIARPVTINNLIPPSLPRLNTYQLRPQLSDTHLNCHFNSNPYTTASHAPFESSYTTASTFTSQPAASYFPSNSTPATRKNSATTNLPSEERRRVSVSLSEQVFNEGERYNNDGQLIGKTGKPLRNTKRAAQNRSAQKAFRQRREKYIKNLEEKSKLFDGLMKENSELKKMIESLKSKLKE
# Experiment: PBM E-score (8-mer binding enrichment) (E-score (-0.5 to 0.5)); higher = stronger / more preferred TF binding
# Settings: protein concentration: 100 nM; construct: GST-full length
# Method in brief: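 GST-tagged yeast TFs (full-length or DNA-binding domain) were made by PURExpress in vitro transcription/translation and applied at about 100-200 nM to universal all-10-mer Agilent arrays. The arrays were made double-stranded by primer extension, on fresh or once-stripped slides. Bound protein was detected with fluorescent anti-GST, and scans were normalised with masliner. Each ungapped eight-base word, pooled with its reverse complement, received an E-score (modified Wilcoxon-Mann-Whitney statistic) from the Universal PBM Analysis Suite.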
row,Sequence,PBM E-score
1,AAAGTGAT,-0.00439
2,GTGGAATA,0.193
3,ACACGTAC,-0.0415
4,CACGGAAA,0.224
5,ACGCTTAG,0.0472
6,ATCGTAAT,0.385
7,GCCTTTAC,-0.0984
8,AAAGATGA,0.00284
9,GTCACGCA,0.0339
10,CACTATAA,-0.0724
11,AAACATAC,0.0238
12,CATAATCA,0.385
13,CGATGACA,0.0915
14,TAATTACA,0.259
15,ATATCTCA,0.277
16,CGGAACGA,0.287
17,GTTACCAA,0.0591
18,ATGTATCG,0.232
19,AAAGCAGA,0.178
20,CCCCTCGA,0.0859
21,ATAATATA,0.345
22,ACTATTAC,0.224
23,CCGAATGA,-0.0132
24,CAGTAACC,-0.021
25,ACCTAATA,0.246

row,Sequence,PBM E-score
1,GTTACCTA,0.131
2,CAAGCGCC,-0.291
3,TAACTAGA,0.306
4,GAGTATTA,0.178
5,AGGTGAAT,0.099
6,TAACCGGA,0.106
7,TATATACA,0.187
8,CTTTGATA,0.116
9,TCTTACCA,-0.0191
10,ATGTGAGC,-0.0106
11,CGCAGCGC,-0.138
12,ACGTCAGC,0.394
13,TCATATGA,0.272
14,ACAGTTGG,0.016
15,CTATTAAC,0.115
16,GGACATCA,0.0421
17,CACACACG,-0.0573
18,ATAAAGTA,0.264
19,ATATCCCC,0.0837
20,ATAAATAG,0.102
21,ATGTAATC,0.383
22,CCACCGTA,-0.049
23,GAATATTC,0.265
24,GGATTGAA,0.104
25,GCATATGA,0.197

row,Sequence,PBM E-score
1,CCTAATAA,0.0783
2,GCTTAAGA,-0.0654
3,GTTGCTGA,0.12
4,AGATGATA,0.212
5,ATCCTCTG,0.0169
6,CTATAGTC,-0.063
7,GGCTGAGA,-0.0327
8,AAACATGG,0.0681
9,CTGGGTTA,-0.0908
10,AAATATCA,0.179
11,ATTTGGTA,0.252
12,AAAAATCT,0.0604
13,TACTATAA,0.333
14,ACTTTTAA,0.0259
15,AACATAAC,0.223
16,ATGCACTA,-0.0624
17,AGATTACG,0.419
18,AAGACAAC,0.274
19,CACGCGAA,-0.0826
20,GTGGAAGA,-0.192
21,CAATCAAA,0.151
22,ATTTATAA,0.299
23,AAATTCTC,-0.0624
24,CTATTAAA,0.00048
25,ACCAGATC,-0.0659

row,Sequence,PBM E-score
1,ACTTACGA,0.207
2,GCATAAAC,0.115
3,ATTACGAC,0.232
4,AATTCGCC,0.154
5,AATAAGCA,0.176
6,CATAATAA,0.0985
7,AAAGACGA,0.036
8,ATAATCAA,0.227
9,TACGGGAA,-0.108
10,ACATAAAT,0.28
11,ACGGTGGA,-0.285
12,ATGACGTA,0.338
13,AGTAATAG,0.279
14,AGATGTAA,0.169
15,GCCTATTA,0.177
16,ATTGGGTG,0.282
17,AGCTTATC,0.204
18,CTGACGTA,0.278
19,GCTAATAC,0.153
20,ATATATAA,0.335
21,GTATCATA,0.274
22,CTATACTA,0.198
23,GTGACACA,0.096
24,GCAATACC,0.0147
25,AACTATAT,0.294

row,Sequence,PBM E-score
1,ACGGTGCA,-0.139
2,ACTTACAC,-0.04
3,AGGTAAGG,0.0286
4,ACAATCAG,0.134
5,CGAATGAA,0.0154
6,ATTATCTG,0.152
7,GTTAACAA,0.17
8,CTCAGCGC,0.0746
9,GCTTACAC,0.391
10,GGTCCGCA,-0.0684
11,CACGGGCC,-0.296
12,TATATAGA,0.238
13,CTTGAGCA,-0.216
14,CACTGCCA,-0.0785
15,GGCCCAAC,-0.0745
16,CTCTTGGC,-0.112
17,CTTACACC,-0.0748
18,GTTATAAA,0.198
19,AGCCACCT,-0.192
20,GAATTATA,0.101
21,GACATACA,0.314
22,GCGCGCGC,0.306
23,ATACATAC,0.0724
24,AATCACCG,0.0462
25,ATCGAGTC,0.0696

row,Sequence,PBM E-score
1,GTATTAAC,0.00428
2,CCGACCGG,-0.211
3,CTGATTTC,-0.00928
4,CGTGCTGA,0.0279
5,CCGATTAC,0.23
6,TACCTTCA,-0.0369
7,ACCCCGGA,-0.00022
8,CCTTCTGC,-0.126
9,CATCGATA,0.258
10,CATAGCCC,-0.222
11,AATTACGA,0.313
12,AGGCTTAT,0.152
13,CCAGCGCA,-0.132
14,CTAGGTTA,0.118
15,GTAACGGA,0.252
16,ATCACTGC,0.0947
17,AAATAAAT,0.246
18,GGTACGTA,-0.032
19,CCTAGGTA,-0.0942
20,GCATCATA,0.0947
21,TAAGAACA,0.29
22,ACATCATG,0.0711
23,CTAATCCA,0.219
24,AGGTAATG,0.124
25,AGCTGAAG,0.0392

row,Sequence,PBM E-score
1,GATATATC,0.1
2,ATCGCCCA,-0.11
3,AAACTTGT,0.0442
4,ACTAATCA,0.264
5,AACCTAGG,-0.0368
6,ATGTATTA,0.233
7,GATTATTA,0.316
8,GCATAATA,0.235
9,TAATACCA,0.279
10,CTCACGCC,-0.0928
11,ATGTCCAA,0.0429
12,CGTGAAAG,-0.0748
13,CGCGATTC,0.124
14,ATCCGCGC,-0.0165
15,CTTTCGCC,-0.0892
16,AGAAGCTG,-0.049
17,CCCATTCA,0.214
18,GCATCGGC,-0.125
19,TAAAAATA,0.152
20,CATAATGG,0.0936
21,CTGATTTA,0.0451
22,TGATGTAA,0.329
